Source: PubChem (several laboratories)
Hits are enriched below; roughly 6.7% of the tested compounds scored in any of these assays.
FBA Mtb inh: inhibitors of M. tuberculosis fructose-bisphosphate aldolase; AID 588726; purified M. tuberculosis FBA, fluorescence read-out; inhibition, % at 1 µM; P9WQA3; 2.3% of 360,000 active; in the data active means inhibition above about 27%
Target sequence (P9WQA3 whole entry, looked up): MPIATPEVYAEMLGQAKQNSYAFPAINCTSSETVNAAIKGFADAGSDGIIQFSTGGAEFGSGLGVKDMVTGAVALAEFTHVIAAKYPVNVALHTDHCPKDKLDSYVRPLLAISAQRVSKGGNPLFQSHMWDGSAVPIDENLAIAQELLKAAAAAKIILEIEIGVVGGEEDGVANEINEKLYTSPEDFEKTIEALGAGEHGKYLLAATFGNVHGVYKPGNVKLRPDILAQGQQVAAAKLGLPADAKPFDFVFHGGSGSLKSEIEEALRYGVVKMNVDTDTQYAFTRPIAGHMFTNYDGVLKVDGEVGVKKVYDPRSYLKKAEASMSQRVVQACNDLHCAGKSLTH
BoNT-A LC inh2: blocks Botulinum neurotoxin A light chain protease. inhibition, % at 10 µM. 0.17% of 360,000 active. multiplex microsphere protease substrate cleavage, flow cytometry
BoNT-F LC inh: BoNT F light chain protease inhibition; 0.22% of 360,000 active; Multiplex microsphere protease cleavage assay, flow cytometry; inhibition, % at 10 µM; AID 588497; in the data active means inhibition above about 35%, passing the limit was not always enough; inconclusive means no clear call, values can overlap the other calls
GDH-TPI counter: inhibits GDH-TPI coupling enzymes, artifact for Mtb FBA screen | GDH-TPI coupled enzyme counterscreen, NADH absorbance | inhibition, % at 4.8 µM | 1.2% of 360,000 active | AID 588335; in the data active means inhibition above about 30%
Autofluor counter: flagged as autofluorescent in microsphere protease counterscreen; fluorescence intensity (no concentration beside the values); 3.1% of 360,000 active; compound autofluorescence counterscreen, microsphere flow cytometry; hits give high values; in the data active means fluorescence intensity above about 16000; inconclusive means no clear call, values can overlap the other calls
Anthrax LF prot: inhibitors of Bacillus anthracis lethal factor protease; inhibition, % at 10 µM; 0.12% of 360,000 active; multiplex microsphere protease cleavage assay, LF
Of the large screens only hits and unclear results are named; the others gave an inactive call. Unless noted, no stated cut-off is given here; in the data, active means inhibition above about 30%; inconclusive means no clear call, values can overlap the other calls; inactive means below that.

CCOc1ccc(Nc2oc(-c3ccco3)nc2C#N)cc1	none
COc1ccccc1NC(=O)CCNC(=O)C1CCN(S(=O)(=O)c2ccccc2)CC1	none
CNC(=O)C12CCC(C)(c3nc4cc(C)c(C)cc4nc31)C2(C)C (stereo unspecified)	Autofluor counter 23268
Cc1ccccc1C(=O)NCC(=O)OCCCOC(=O)CNC(=O)c1ccccc1C	Autofluor counter inconclusive
COC(=O)C1CCN(C(=O)c2ccc(SC)cc2OC)CC1	BoNT-A LC inh2 inconclusive, Autofluor counter 20634
COc1ccc(C2=Nn3c(nnc3-c3ccccn3)SC2)cc1	BoNT-A LC inh2 inconclusive, Autofluor counter 24133
O=C(Oc1coc(CSc2nnc(NC(=O)C3CC3)s2)cc1=O)c1ccccc1	BoNT-A LC inh2 62.8
CCCC(=O)N(CCN1CCOCC1)c1nc2c(C)ccc(C)c2s1	none
CSC(=NC#N)N1CCN(c2cccc(Cl)c2)CC1	none
CCOc1ccc(S(=O)(=O)N2CCOCC2)cc1NC(=O)CN1C(=O)NC2(CCCC2)C1=O	none
Cc1ccc2cc(CN(Cc3ccco3)S(=O)(=O)c3c(C)ccc4nsnc34)c(=O)[nH]c2c1	GDH-TPI counter 32.3
Cn1c(-c2ccc(C=O)s2)nc2ccccc21	none
O=C(NCc1ccccc1)NC1(C(=O)Nc2ccc3c(c2)OCCO3)CCCCC1	Autofluor counter 22030
N#CC1=C(N)OC2=C(C(=O)CCC2)C1c1ccsc1 (stereo unspecified)	none
CN(C)c1nc(-c2ccccc2)cc(C(F)(F)F)c1C#N	none
Cc1ccc(OCCn2cc(C(=O)O)c3ccccc32)cc1	none
CC1CCN(C(=O)Cn2c(=O)c3cccn3c3ccccc32)CC1	none
COc1cccc(C(=O)N(Cc2nc(-c3ccc(C)cc3)no2)C(C)C)c1	BoNT-A LC inh2 inconclusive, Autofluor counter 23492
CCCCOc1ccc(-c2nc(SCC(N)=O)n[nH]2)cc1	Autofluor counter 20074
N#Cc1c(NC(=O)CSc2ncn[nH]2)sc2c1CCCCC2	BoNT-A LC inh2 inconclusive, Autofluor counter 22487
CCOC(=O)C1CCCN(C(=O)c2ccc3c(c2)OCO3)C1 (stereo unspecified)	none
O=C(O)CN1C(=O)/C(=C/c2ccc(N3CCCCC3)o2)SC1=S	none
CCOc1cccc(=O)c2c(C)n(Cc3ccco3)c(C)c12	Autofluor counter 22022
COc1cc(C(=O)N(C)C2CCCCC2)ccc1OC1CCN(C(C)=O)CC1	BoNT-F LC inh inconclusive
O=C(CCn1c(=O)c2sccc2n(CC(=O)OCc2ccccc2)c1=O)NCc1ccco1	none
COc1ccc(NC(=O)C2CC(=O)N/C(=N/N=C/c3ccco3)S2)cc1 (stereo unspecified)	GDH-TPI counter 45 (no result: BoNT-A LC inh2, BoNT-F LC inh, Autofluor counter, Anthrax LF prot)
CCOc1ccc(NC(=O)c2ccc3[nH]c(=O)c(=O)[nH]c3c2)cc1	GDH-TPI counter 31.6
CCN(CC)c1ccc(/C=N/NC(=O)c2cccc(S(=O)(=O)N3CCOCC3)c2)cc1	GDH-TPI counter 32.2
COc1cccc(-n2c(O)c(C=NCc3ccc4c(c3)OCO4)c(=O)[nH]c2=O)c1	Autofluor counter 22432
CCC(=O)Nc1cc(-c2nn(C)c(=O)c3ccccc23)ccc1N1CCOCC1	none
Cn1cc(C(=O)NCCN2CCN(c3cccc(Cl)c3)CC2)c2c3ccccc3n(C)c2c1=O	Autofluor counter 23347
CCS(=O)(=O)Nc1cccc(-c2cn3c(n2)SCC3)c1	none
CCCn1c(=NC(=O)c2ccncc2)c(C#N)cc2c(=O)n3cccc(C)c3nc21	none
O=C(/C=C/c1ccccc1)c1ccccc1	none
CCOc1ccc(S(=O)(=O)N(CC)CC(=O)NC2CCS(=O)(=O)C2)cc1 (stereo unspecified)	none
CCNc1nc(C)c2cc(Br)c(=O)n(CC)c2n1	FBA Mtb inh 156, GDH-TPI counter 40
COc1ccc(-c2cc(=O)oc3cc(OCc4nn[nH]n4)ccc23)cc1	GDH-TPI counter 36.2, Autofluor counter 16695
O=C(CN1C(=O)S/C(=C\C=C\c2ccccc2)C1=O)Nc1ccc(C(=O)O)cc1	GDH-TPI counter 57.1
CCn1cc(C(=O)O)c(=O)c2cc(F)c(N3CCN(C(=S)NC(=O)c4ccc(Br)cc4)CC3)cc21	none
CC(=O)O[C@H]1C2OC(=O)C(C)=C2[C@@H]2OC(=O)[C@]3(CCC4OC41C)OC23 (stereo partly specified)	none
COc1ccc(-c2cc(C(=O)N3CCN(c4ccccc4)CC3)no2)cc1OC	none
CC1=CN2C(=NC(=O)CC2(C)C(=O)N(CC(=O)NC2CCCC2)c2ccccc2C)C=C1 (stereo unspecified)	FBA Mtb inh 147
